# A selection: hits, their analogues and other compounds. The true share with any hit is near 1.2%.
# RN4220 kill = S. aureus RN4220 growth inhibition; OD600, 16 h; inhibition, % (no concentration beside the values); 330,000 compounds, 0.33% hits; AID 1259311; in the data active means inhibition above about 85%;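 further: plate controls were untreated cells for no effect and reference antibiotic for full effect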
# Mtb betalactam = beta-lactam sensitization of Mtb H37Rv; 330,000 compounds, 0.27% hits; inhibition, % at 25 µM; M. tuberculosis H37Rv growth with meropenem, percent inhibition; call rule not given here;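 further: growth measured after seven days incubation then overnight dye step; 0% = bacteria only wells and 100% = bacteria with antibiotic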
# ugtP null kill = compounds lethal to S. aureus RN4220 ugtP deletion mutant; OD600 growth, 16 h; growth inhibition, % (no concentration beside the values); 330,000 compounds, 0.54% hits; in the data active means growth inhibition above about 68%;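 further: plate controls were untreated wells for no effect and antibiotic for full effect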
# PfHsp40 rescue = rescue of PfHsp40-mediated yeast toxicity | 340,000 compounds, 0.68% hits | growth rescue, % at 12.5 µM | S. cerevisiae expressing PfHsp40, growth rescue, ATP luminescence; in the data active means growth rescue above about 28%, passing the limit was not always enough; inconclusive means no clear call, values can overlap the other calls;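 further: yeast W303a lacking pdr1 and pdr3 grown in galactose medium; growth measured after three days at 30 °C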
# BH1578 lux ind = induces V. cholerae light production without autoinducers | V. cholerae BH1578 lux reporter, luminescence, 6 h | activation, % at 18.7 µM | 350,000 compounds, 0.16% hits | AID 588436; in the data active means activation mostly above about 9.7%, no sharp cut-off; inconclusive means no clear call, values can overlap the other calls; inactive means mostly below about 3.7%
# * hit, by the source's call; i = inactive; ? = inconclusive; . = not tested or not shown; + = active, no number; ! = a repeat was not active.
SMILES,RN4220 kill,Mtb betalactam,ugtP null kill,PfHsp40 rescue,BH1578 lux ind
CCN1C(Nc2ccccc2)=NCC1C (stereo unspecified),5,.,-10,.,.
Oc1ccc(N=Nc2c(O)ccc3ccccc23)cc1,86*,97,98*,5,i
[N-]=[N+]=NC(CCN1CCC(O)CCC1=O)c1ccccc1 (stereo unspecified),1,.,-5,.,.
COc1cc2c(cc1OC)/C(=C/C(=O)c1ccccc1)NCC2,2,6,0,41*,-1
CC(=O)c1c(O)cc(O)c(C(C)=O)c1O,86*,-4,89*,-1,0
CCSc1nc(C2CC2)cc(-c2cccs2)c1C#N,8,11,93*,2,-4
CCOC(=O)c1ccc(NC(=O)CC2OCCN(CC)C2=O)cc1 (stereo unspecified),7,84,5,53*,0
Cc1cccc(-n2c(-c3csc(C(C)C)c3)n[nH]c2=S)c1,3,-7,16,-2,i
Cc1cccc(NC(=O)NC(C)CCc2ccccc2)c1 (stereo unspecified),-4,5,8,2,i
COC(=O)Cc1[nH]n(-c2nc3ccccc3s2)c(=O)c1C(C)=O,4,0,5,-1,+
Cc1nnc(SCC2=C(C(=O)O)N3C(=O)C(NC(=O)Cn4cnnn4)C3SC2)s1 (stereo unspecified),100*,-3,100*,-2,1
CC1C/C(=C/c2cccs2)C(=O)/C(=C/c2cccs2)C1 (stereo unspecified),-8,-1,90*,-1,0
O=C(O)CCc1ccc(-c2ccc(Br)cc2)n1-c1cccc(O)c1,35,27,85*,2,1
CC1CN(C(C)CO)C(=O)c2cccc(NS(=O)(=O)c3cn(C)cn3)c2OC1CN(C)S(C)(=O)=O (stereo unspecified),9,.,16,.,.
Cc1ccc(N=Nc2c(N)[nH]n3c(=O)cc(-c4ccccc4)nc23)cc1,16,95,9,0,32*
Cc1[nH]n2c(=O)cc(C(C)C)nc2c1-c1ccccc1,-3,98,-5,2,i
CN(N=Cc1ccncc1)c1cnn(-c2ccc(F)c(Cl)c2)c(=O)c1Cl,4,.,-12,.,.
CCCC(=O)NC(c1cccs1)c1cc([N+](=O)[O-])c2cccnc2c1O (stereo unspecified),80,-3,91*,0,0
O=[N+]([O-])c1ccc(Cl)c(S(=O)(=O)N=C(c2ccccc2)N2CCOCC2)c1,9,.,1,.,.
Cc1ccc2nc(N=C(N)NC(=O)N3c4ccccc4Sc4ccccc43)nc(C)c2c1,12,.,-7,.,.
C#CC(c1ccccc1)(c1ccccc1)n1ccnc1,.,.,.,.,-6
CN(C)S(=O)(=O)c1cccc(NC(=S)Nc2cc(Cl)cc(Cl)c2)c1,100*,91,100*,1,i
Cc1cccc(N=Cc2[nH]c3ccc(Br)c(Cl)c3c2O)c1,35,-2,100*,1,-1
O=C1NC(Cc2ccccc2)COC(=O)C(Cc2ccc(F)cc2)CC=CCC1CC(=O)N(CCO)Cc1ccccc1 (stereo unspecified),0,.,12,.,.
CCn1c(=O)c(C(=O)NNC(=O)c2ccccc2Cl)c(O)c2ccccc21,14,3,-16,34*,0
SMILES,RN4220 kill,Mtb betalactam,ugtP null kill,PfHsp40 rescue,BH1578 lux ind
CCC(C)c1ccc(NC(=S)NCc2ccccc2OC)cc1 (stereo unspecified),0,.,16,84*,0
O=C1c2c(O)cc(O)cc2O[C@@]12c1c(cc(O)c3c1OC(c1ccc(O)cc1)C(O)C3)OC2c1ccc(O)cc1 (stereo partly specified),6,.,0,.,.
COc1c(OC(C)=O)c(=O)n2c3ccccc3c3ccnc1c32,-1,-7,6,27*,0
CCCCC1CNC(=S)N1CCc1cccc2ccccc12 (stereo unspecified),-7,.,7,.,.
COc1cc(OC)c(C(=O)Nc2ccc(C(=O)c3ccccc3)cc2)cc1OC,4,2,7,154*,-1
CC(O)C1CCC2C3CCC4=CC(=O)CC[C@]4(C)C3CC[C@]12C (stereo partly specified),12,.,3,.,.
CCOC(=O)c1c(-c2ccccc2)oc2ccc(OC)cc12,-3,80,90*,-1,-7
Cc1ccc2cc(CN(Cc3cccs3)Cc3nnnn3CC3CCCO3)c(=O)[nH]c2c1 (stereo unspecified),4,3,1,0,1
O=C1C=C(c2ccc(F)nc2)CC(c2ccc3c(c2)OCO3)C1 (stereo unspecified),3,.,-8,.,.
O=C(CSc1nnc(-c2ccccc2)n1Cc1ccccc1)NNC(=O)c1ccccc1O,14,3,3,166*,i
CC1CN(S(=O)(=O)c2ccc3c(c2)OCCO3)CCN1S(=O)(=O)c1c(F)cccc1F (stereo unspecified),10,.,8,.,.
c1ccc(COc2ccc(OCCn3cncn3)cc2)cc1,-1,26,-7,0,0
Cc1ccc(C(=O)NC(=S)NNC(=O)c2ccccc2)cc1,37,97,8,39*,0
FC(F)(F)c1cc(CCN2C(=S)NC[C@@H]2Cc2ccccc2)cc(C(F)(F)F)c1,.,-1,.,48*,-6
COC(=O)C1=C(c2ccccc2OCc2ccccc2)CC2CCC1N2C(=O)NCCc1ccc(F)cc1 (stereo unspecified),-7,.,-14,.,.
O=C1CC(N2CCN(c3nc4ccccc4s3)CC2)C(=O)N1Cc1cccs1 (stereo unspecified),-4,-14,2,99*,0
CN1CCCC1CCNC(=O)c1c(-c2ccc3c(c2)OCO3)noc1-c1ccsc1 (stereo unspecified),8,.,3,.,.
CCN(CC)CCOc1ccc(C(=C(Cl)c2ccccc2)c2ccccc2)cc1,97*!,.,71,.,.
O=Cc1ccc(O)c2ncccc12,20,.,15,628*,1
CC1CCC(C(C)C)C(OC(=O)COC(=O)c2cccn2C)C1 (stereo unspecified),3,36,23,-1,-1
Fc1ccc(C2NCCc3[nH]cnc32)cc1 (stereo unspecified),3,2,2,-1,-1
COc1n[nH]c(C(=O)Nc2cc(Cl)ccc2Cl)c1[N+](=O)[O-],90*,36,88*,0,i
CCN1C(=O)C2C(c3ccc(-c4cc(C(C)=O)cs4)cc3)N3CCC[C@@]3(C(=O)OC)C2C1=O (stereo partly specified),3,.,7,.,.
O=C(Nc1nnc(-c2cccs2)o1)c1cccc(Oc2ccccc2)c1,99*,97,100*,500*,0

# Assay outcomes deposited in PubChem BioAssay by several laboratories.
